About 83,000 compounds went through this panel and 20% of them were active in at least one assay; those are over-represented in the sample as a whole.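 Cells were grown in 96-well plates and exposed to the test compound at a single concentration for 48 hours; results are reported as percent growth, with values below 10 considered active.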 Active and inactive are the calls of the source.

The assay concerns MDA-MB-468 breast. As to the kind of experiment: NCI-60 one-dose screen, 48 h (100 = growth as untreated, 0 = no growth, -100 = all killed). Conditions: 10 µM unless noted.
With `C#CCOc1ccc2ncnc(N3CCN(C(=O)CCl)CC3)c2c1`, the growth is -9.23% [8.25 µM] (active). The value for `CCN1C(=O)N(CC)C2Nn3c(s/c(=C\c4ccc([N+](=O)[O-])cc4)c3=O)=NC21` (stereo not drawn) was 7.37% (active); that for `C[C@H]1c2cccc(O)c2C(O)=C2C(=O)[C@]3(O)C(O)=C(C(N)=O)C(=O)[C@@H](N(C)C)[C@@H]3[C@@H](O)[C@@H]21` was 41.8% (inactive). Take `Cc1c(C(N)=O)sc2ncn(CC(=O)NN=C3CCCCC3)c(=O)c12`: the growth was 109% (inactive).

Regarding `Cc1cc(Nc2ccc(C(=O)N3CCCC3)cc2)nc(NCCCNc2ccnc3cc(Cl)ccc23)n1`, the growth was 40% (inactive). Turning to `O=C(NN=C1CCCCC1)C(=O)NN=C1CCCCC1`, the growth was 113% (inactive). The value for `CCN(CC)CCSCCCNc1c2ccc(Cl)cc2nc2ccc(OC)cc12` was -50.2% (active); that for `Cn1c(Nc2ccc(C(F)(F)F)cc2)nc2cc(Oc3ccnc(-c4ncc(C(F)(F)F)[nH]4)c3)ccc21` was 32.4% (inactive); that for `Cc1cc(N(CCNc2ccnc3cc(Cl)ccc23)Cc2ccc3c(c2)OCO3)nc(N2CCN(C)CC2)n1` was -59% (active). With `Cn1c(=O)c2nc(/C=C/c3ccccc3)c(=O)[nH]c2n(C)c1=S`, the growth is 103% (inactive). `COc1cc(-c2csc(NC(=O)Nc3ccc(C(F)(F)F)cc3)n2)cc(OC)c1OC`: the growth is -8.63% (active). Consider `CC(C)c1ccc(C(=O)Nc2sc3c(c2C#N)CCC(=O)C3)cc1`, for which the growth is -45.7% (active). With `O=C1NC(SCc2ccc(F)cc2)=N/C1=C/c1cccc(OCc2ccc(Cl)cc2)c1`, the growth is 62.9% (inactive).

The record behind these values is PubChem BioAssay (NCI).
